From PubChem BioAssay AID1259400 (National Center for Advancing Translational Sciences (NCATS), 2018)
Among all 350,000 compounds or so, about 2,100 (0.6%) were called active. About 1% were inconclusive and are not listed. Many of the other results were omitted from the sample, so actives are more common in it than they were. Values without a mark were called inactive.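 The calls were made as follows: active = activity change of -60% or lower, but not beyond a set lower limit; inconclusive = change between -60% and -40%, or beyond the set limit; inactive = change above -40%.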

Biological target: Relaxin receptor 1 (Homo sapiens) (UniProt Q9HBX9)
Test: qHTS Assay for Antagonists of the Relaxin Receptor RXFP1
Settings: HEK293-RXFP1, relaxin-stimulated cAMP HTRF, 30 min; at 57.5 µM; stronger effect = lower value
Text: The relaxin hormone is involved in the variety of biological functions in normal tissues and diseases. The role of relaxin is well-established in female reproduction and parturition, mammary gland and endometrial development, maintenance of myometrial quiescence during pregnancy. Relaxin signaling through its G protein-coupled receptor (GPCR) RXFP1 results in ECM remodeling through regulation of collagen deposition, cell invasiveness, proliferation and overall tissue homeostasis. […] Recombinant human relaxin (rhRlx) is currently being tested in clinical trials as a protective agent in congestive heart failure, in treating severe preeclampsia, and as an anti-fibrotic agent in various organs. […] Upon relaxin binding RXFP1 activation leads to the activation of adenylate cyclase (AC) via G?s. cAMP will activate PKA, which phosphorylates many signaling proteins. Thus, detection of cAMP increase is an easy and reliable indication of relaxin receptor activation. To screen for antagonists of the relaxin receptor, a HEK293T cell line stably transfected with RXFP1 was used. RXFP1 activation by relaxin in presence of various concentrations of tested compounds was assayed by changes in cAMP levels as detected with a time-resolved fluorescence energy transfer (TR-FRET) cAMP detection kit.
For the primary screening, we used HTRF(R) (Homogenous Time-Resolved Fluorescence) cAMP HiRange assay (Cisbio Bioassays, 62AM6PEJ). Presence of cAMP in the cell lysate disrupts binding between the Cryptate-labeled anti-cAMP and d2-labeled cAMP pair, leading to a decrease in TR-FRET signal. The libraries were screened at two doses (57microM and 11microM), followed by a confirmation of the hits at 7-point serial dilution in the range of final concentrations [57microM - 78nM]. Data were normalized to the controls for basal activity (buffer only) and 100% activity (5 nM porcine relaxin). The EC50 values were determined from concentration-response data modeled with the standard Hill equation. NCGC Assay Protocol Summary: HiHEK (Hawaiian HEK293 LGR7 stably transfected with human RXFP1) were grown in the following media: DMEM+10%FBS+Pen/Strep + Geneticin (1mg/ml). For the assay, the cells were seeded in DMEM+Pen/Strep (with no serum & selective antibiotics) at 2,100 cells/ 3microl/well with MultiDrop Combi dispenser (Thermo Scientific, Logan, UT) onto white tissue culture treated solid bottom1536-well plates (Greiner #789173-F) and allowed to attach/recover overnight at 37 degrees C, 5% CO2. Next, 23nl/well of compound solutions in DMSO were transferred into wells with a pintool (Kalypsis, San Diego, CA). […] EC80 (relaxin at 50pM final concentration) was dispensed to the rest of the plate except columns 1&2 which were used as a negative control (EC0, buffer only), 1microl/well also. The cells were stimulated by relaxin in the presence of compounds for 30 minutes at 37 degrees C, 5% CO2. The detection reagents were prepared individually by dilution in Lysis buffer (supplied with the assay kit) just prior to dispensing. 1microl/well of cAMP-d2 and 1microl/well anti-cAMP-Eu3+-Cryptate antibodies were added simultaneously with BioRAPTR FRDtrade mark Workstation (Beckman Coulter). The plates were incubated at ambient temperature for 30 minutes and, then, FRET signal was read on Envision plate reader (PerkinElmer, Waltham, MA), at wavelengths 340nm (excitation), 615nm & 665nm (emission of donor and acceptor channels respectively).
% is scaled to controls: 0 for no effect and ±100 for the full control effect.

Sequence of Relaxin receptor 1 (Homo sapiens) (Q9HBX9 whole entry, looked up): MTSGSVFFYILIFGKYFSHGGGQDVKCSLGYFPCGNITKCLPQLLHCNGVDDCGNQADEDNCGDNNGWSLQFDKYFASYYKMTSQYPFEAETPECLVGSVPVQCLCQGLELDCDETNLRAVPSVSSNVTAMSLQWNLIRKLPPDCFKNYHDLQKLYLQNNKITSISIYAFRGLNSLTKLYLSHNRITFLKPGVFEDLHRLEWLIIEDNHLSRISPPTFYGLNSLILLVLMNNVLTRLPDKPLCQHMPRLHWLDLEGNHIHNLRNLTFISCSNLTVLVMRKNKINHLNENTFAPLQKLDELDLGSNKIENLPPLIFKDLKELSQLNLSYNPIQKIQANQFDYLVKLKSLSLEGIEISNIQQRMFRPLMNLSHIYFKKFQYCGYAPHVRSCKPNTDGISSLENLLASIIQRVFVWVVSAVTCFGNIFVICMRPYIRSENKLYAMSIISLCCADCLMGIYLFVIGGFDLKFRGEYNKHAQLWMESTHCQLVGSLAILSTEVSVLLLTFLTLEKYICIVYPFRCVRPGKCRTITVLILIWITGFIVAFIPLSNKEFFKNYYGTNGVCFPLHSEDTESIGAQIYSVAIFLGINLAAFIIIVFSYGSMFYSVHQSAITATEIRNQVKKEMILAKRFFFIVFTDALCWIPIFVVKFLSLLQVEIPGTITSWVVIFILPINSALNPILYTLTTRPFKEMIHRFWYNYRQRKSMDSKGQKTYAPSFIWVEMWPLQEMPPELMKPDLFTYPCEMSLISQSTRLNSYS

| Compound | activity change, negative = inhibition |
| --- | --- |
| CO[C@]12CC[C@@]3(C[C@@H]1[C@](C)(O)C(C)(C)C)[C@@H]1Cc4ccc(O)c5c4[C@@]3(CCN1CC1CC1)[C@H]2O5 | -34% |
| CCCCC1C(=O)NC(=O)N(C2CCCCC2)C1=O (stereo not given) | -10.8% |
| C[C@H]1CN([C@@H](C)CO)C(=O)CCCn2nncc2CO[C@H]1CN(C)C(=O)Oc1cccc2ccccc12 | 3.41% |
| CC(=CCOc1ccc2ccc(=O)oc2c1)C1=CC(=O)C(C)(C)O1 | 1.36% |
| c1cc2c(c(NC3=NCCCS3)c1)CCCC2 | 4.47% |
| O=C1NC(=O)N(Cc2ccco2)C(=O)/C1=C\c1cccn1CCOc1ccccc1 | 2.7% |
| COC(=O)C1=C(c2ccc(OCc3ccccc3)cc2)C[C@@H]2CC[C@H]1N2C(=O)NCc1ccc(Cl)cc1 | -0.858% |
| CCCCCCCCCCCCn1ccc(=N)cc1 | -73.7% (active) |
| O=S(=O)(O)C(F)(F)C(F)(F)C(F)(F)C(F)(F)F | 19.3% |
| O=c1c2ccccc2nc(CBr)n1-c1ccc(Cl)cc1 | 8.62% |
| O=C1NC(=O)C(CCOc2ccccc2)(CCc2ccccc2)C(=O)N1 | 1.73% |
| O=C1NC(=O)N(Cc2ccco2)C(=O)/C1=C\c1ccc(-c2ccc(F)cc2)o1 | -116% (active) |
| O=C1NC(=O)C(Cc2ccccc2)C(=O)N1 | 13.2% |
| CC1N=C(N)OC1c1ccccc1 (stereo not given) | 7.33% |
| Cc1cc(/C=C2/C(=O)NC(=O)N(Cc3ccco3)C2=O)c(C)n1-c1ccc(C(=O)O)cc1 | 7.49% |
| CC1=C(C(=O)O)N2C(=O)[C@@H](N)[C@H]2SC1 | 7.08% |
| CCCOC(=O)c1cncn1C(C)c1ccccc1 (stereo not given) | 12.5% |
| Cc1ncoc1C(=O)NCC1=C(c2cccc3ccccc23)C[C@@H]2CC[C@H]1N2Cc1ccco1 | -0.31% |
| CC(c1ccccc1)(c1ccccc1)c1ccncc1 | -80.6% (active) |
| Cc1cccc(N2C(=O)NC(=O)/C(=C\c3cnn(-c4ccccc4)c3)C2=O)c1 | -97.1% (active) |
| COc1cccc(N2C(=O)NC(=O)/C(=C\c3cn(C)c4ccccc34)C2=O)c1 | 1.09% |
| COc1ccc(C2C=C(C)Oc3c2c(=O)oc2ccccc32)cc1OC (stereo not given) | -2.25% |
| O=C1NC(=O)N(c2ccccc2)C(=O)/C1=C/c1ccc([N+](=O)[O-])s1 | -11.7% |
| C[C@H]1CN([C@@H](C)CO)C(=O)CCCn2nncc2CO[C@H]1CN(C)C(=O)Oc1ccccc1 | -9.78% |
| CCC1(CC(C)c2ccccc2)C(=O)NC(=O)NC1=O (stereo not given) | -60.5% (active) |
